In the library only some 4.1% were active in any assay of this set; here they are far more common.
FMDV antiviral – High Throughput Screening for Foot and Mouth Disease Virus Antivirals. FMDV antiviral cell-based qHTS. Potency, µM (doses to about 57.9 µM), for inactives: top-dose activity change, negative = inhibition, actives largely listed as inhibitors. 410,000 compounds, 1.2% hits. AID 1159524, 2015; calls by dose curve; tested in HEK293T cells; note: read-out not given here; nearly all actives have a fitted effect of over 45% in size
AmpC no deterg – qHTS Inhibitors of AmpC Beta-Lactamase (assay without detergent). P00811. AmpC nitrocefin hydrolysis, absorbance 480 nm, 0.0001% Triton. Potency, µM (doses to about 57.1 µM), for inactives: at the top dose activity change, negative = inhibition, hits mostly inhibitors. 330,000 compounds, 0.52% hits. AID 485341, 2010;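 note: plate controls were no compound for no effect and no enzyme for full effect; nearly all actives have a fitted effect of over 20% in size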
Target sequence (P00811 whole entry, looked up): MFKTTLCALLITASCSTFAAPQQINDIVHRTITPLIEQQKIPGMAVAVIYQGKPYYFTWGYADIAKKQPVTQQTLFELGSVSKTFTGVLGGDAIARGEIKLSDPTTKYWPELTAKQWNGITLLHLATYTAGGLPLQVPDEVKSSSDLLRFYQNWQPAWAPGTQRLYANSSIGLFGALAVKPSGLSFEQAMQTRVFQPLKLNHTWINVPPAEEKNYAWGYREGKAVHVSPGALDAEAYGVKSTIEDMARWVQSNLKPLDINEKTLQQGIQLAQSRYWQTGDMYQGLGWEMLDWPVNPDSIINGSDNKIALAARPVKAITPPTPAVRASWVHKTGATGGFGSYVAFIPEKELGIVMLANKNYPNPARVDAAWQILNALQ
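AmpC (5.3 nM in the dispensed reagent) in 20 mM phosphate pH 7.0 with 0.01% (detergent screen) or 0.0001% Triton X-100 was preincubated with compounds for 15 min at room temperature. Nitrocefin was then added from an 800 uM solution, and hydrolysis was followed at 480 nm.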
Sm TGR block – qHTS Assay for the Inhibitors of Schistosoma Mansoni Peroxiredoxins; Schistosoma mansoni thioredoxin glutathione reductase (TGR), Q962Y6; purified TGR, DTNB reduction, TNB absorbance 405 nm; Potency, µM (highest dose often 114 µM), for the others: at the top dose activity change, negative = inhibition, actives largely listed as inhibitors; 360,000 compounds, 3% hits; AID 485364, 2010; note: nearly all actives have a fitted effect of over 60% in size
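First, TGR (20 nM dispensed) and NADPH were mixed with compound. Second, a 15 min room-temperature incubation followed. Third, further NADPH and then DTNB were added to start the reaction. Finally, TNB absorbance was monitored kinetically.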
AMA1-RON2 inh – qHTS for Inhibitors of AMA1-RON; Towards Development of Antimalarial Drug Lead: Primary Screen | AlphaScreen AMA1-biotinylated RON2 peptide binding | AID 720542, 2013 | 360,000 compounds, 0.2% hits | Potency, µM (highest dose often 58.2 µM), for the others: at the top dose activity change, negative = inhibition, most hits filed as inhibitors;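 note: 0% = vehicle wells and -100% = peptide control; nearly all actives have a fitted effect of over 45% in size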
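AMA1 (3D7) with his tag at 25 nM final met compounds first, then biotinylated RON2 peptide at 25 nM; detection used donor plus acceptor beads, 10 µg/mL apiece, read by AlphaScreen after 30 min at room temperature.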
AmpC inh detg – qHTS Inhibitors of AmpC Beta-Lactamase (assay with detergent); P00811; AmpC hydrolysis of nitrocefin, absorbance 480 nm, 0.01% Triton; Potency, µM (titrated, usually from 114 µM), for the others: at the highest dose activity change, negative = inhibition, hits mostly inhibitors; 370,000 compounds, 0.041% hits; AID 485294, 2010;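 note: 0% = no-compound wells and -100% = no-enzyme wells; nearly all actives have a fitted effect of over 25% in size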
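AmpC (5.3 nM in the dispensed reagent) in 20 mM phosphate pH 7.0 with 0.01% (detergent screen) or 0.0001% Triton X-100 was preincubated with compounds for 15 min at room temperature. Nitrocefin was then added from an 800 uM solution, and hydrolysis was followed at 480 nm.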
Starred values were filed as active, the others as inactive; ? = inconclusive; · = not tested or not shown; ! = not confirmed by another sample; [ ] = another dose, or the depositor's remark. Unless noted, calls come from the whole dose curve; as a rule, active = well fitted curve in the direction sought with a large enough effect; inconclusive = small, poorly fitted or top-dose-only effect, or another doubt; inactive = no such curve, though single readings can be large; an effect the other way counts as inactive or inconclusive. Unless noted, % is set by controls: 0 for no effect and ±100 for the full control effect; potency is the fitted concentration of half-maximal effect.

SMILES | FMDV antiviral | AmpC no deterg | Sm TGR block | AMA1-RON2 inh | AmpC inh detg
Cc1cc(Nc2cc(Cl)ccc2C)n2nc(-c3ccccc3)nc2n1 | ? | · | 5% | · | 15%
O=C(O)c1cnn2c(C(F)(F)F)cc(-c3ccco3)nc12 | -18% | -19% | ? | 5% | ?
Cc1ccc(N(C(=O)c2snc(C(N)=O)c2N)C(C(=O)NC2CCCC2)c2ccc(C)o2)cc1 (stereo not drawn) | -4% | 37% | -11% | 4% | -3%
Cc1oc(-c2ccc(Cl)cc2)nc1CS(=O)CC(=O)NC1CC1 (stereo not drawn) | -11% | 1% | 16µM* | -4% | 2%
COc1ccc2c(=O)c3c(=O)n(Cc4ccco4)c(-c4ccccc4)nc3oc2c1 | -18% | -16% | 32µM* | -8% | -3%
CCCc1ccc(C(=O)O/N=C(\N)c2ccccn2)cc1 | 14µM* | -9% | 0% | 33% | 6%
O=C1CC(=O)N(Cc2ccco2)C(=O)N1 | 5% | -21% | ? | ? | -8%
COc1ccc2[nH]cc(C(=O)CN(C)C)c2c1 | -17% | · | · | -7% | ·
O=[N+]([O-])c1ccc(Sc2nnnn2-c2ccccc2)nc1 | 22µM* | 12% | 14µM* | -9% | 1%
CN(CCCNC(=O)c1cc2c(Cl)nc3ccccc3c2s1)Cc1ccccc1 | -14% | 177% | 20µM*! | ? | -10%
C=C1CCC2C(C)(C)[C@H](O)CC[C@@]2(C)[C@@H]1COc1cc(=O)oc2ccccc12 (stereo partly drawn) | ? | 113% | -8% | 4% | ?
O=C(O)Cc1ccc(NC(=S)Nc2cccc(Cl)c2Cl)cc1 | -2% | -11% | ? | -5%[2.32 µM] | -6%
CCCCCCOc1ccc(/C=C/C(=O)Nc2sc3c(c2C(=O)OC)CCC3)cc1OC | 14µM* | · | -2% | · | 0%
O=C(Nc1nc2ccccc2[nH]1)c1ccccc1F | 3.2µM* | -22% | 9% | 63% | ?
CNCc1ccccc1Sc1cc(O)ccc1O | -11% | -33% | 3.5µM* | 11µM* | ?
CCOc1ccc(C(=O)c2cn(CC(=O)Nc3ccc(OC)cc3)c3cc4c(cc3c2=O)OCCO4)cc1 | ? | · | 7% | · | 6%
Cc1ncc(N=Nc2ccccc2Cl)c(-c2ccccc2)n1 | ? | 2% | 8% | 25µM* | -11%
COc1ccc(N(CC(=O)Nc2ccc3c(c2)OCCO3)S(=O)(=O)c2cccnc2)cc1 | 0% | 40µM* | 5% | 0% | 3%
Nc1c(C(=O)N2CCOCC2)sc2nc3c(cc12)CCCC3 | 11µM* | -4% | 3% | 7% | 4%
CC1(C)C(=O)Nc2ccccc2N1C(=O)Cn1ncc(Cl)c(Cl)c1=O | -22% | -18% | 10µM* | 9% | 9%
C=CC#CC[N+]1(CC#Cc2ccccc2)CCOCC1 | 0% | 39% | 40µM* | ? | -4%
COc1cc(=O)n2c(c1C(=O)N(C)Cc1nonc1C)CCN(Cc1cccc3ccccc13)CC2 | -5% | · | · | · | ·
COc1ccccc1C1CN(Cc2cccnc2)Cc2ccccc2O1 (stereo not drawn) | -10% | · | · | · | ·
COc1ccc(S[C@@H]2C[C@@H](C(=O)Nc3ccc4nccnc4c3)N(C3Cc4ccccc4C3)C2)cc1 | 10% | · | · | · | ·
CCN(CC)C(C(=O)NC1CCCCC1)c1ccc(C)cc1 (stereo not drawn) | 8% | -5% | -2% | -10% | 1%
SMILES | FMDV antiviral | AmpC no deterg | Sm TGR block | AMA1-RON2 inh | AmpC inh detg
O=c1c2c3c(sc2ncn1/N=C/c1ccc([N+](=O)[O-])o1)CCCC3 | 28µM* | -26% | -11% | -11% | -9%
O=C(NC1CCCCCCC1)C1CCN(c2nc3ccccc3o2)CC1 | 14µM* | 33% | 0% | 7% | 3%
COC(=O)c1ccc(CSc2ccc3nnc(-c4cccnc4)n3n2)o1 | · | -7% | 40µM* | · | ?
CCNS(=O)(=O)c1ccc(CCC(=O)NCCc2ccc(OC)cc2)cc1 | -6% | -5% | 6% | -6% | 0%
CCOC(=O)C1CCCN(C(=O)c2cc(-c3ccco3)nc3ccccc23)C1 (stereo not drawn) | -6% | -21% | · | -19% | ·
O=C(NC(=S)NC1CCN(Cc2ccccc2)CC1)c1ccc(F)cc1 | ? | 2% | -26% | -7% | -8%
Cc1ccc(S(=O)(=O)Cc2ccc(C(=O)N3CCc4ccccc4C3)o2)cc1 | -13% | -3% | 40µM* | -4% | ?
COc1cc(CN2CCOc3ccc(C(O)c4cccnc4)cc3C2)cc(OC)c1 (stereo not drawn) | -11% | · | · | · | ·
CCc1ccc(NC(=O)c2sc3nc4n(c(=O)c3c2C)CCC4)cc1 | -3% | 168% | -9% | 6% | -5%
CC(C)(NS(=O)(=O)OCC(Cl)(Cl)Cl)c1ccccc1 | 11% | -19% | -6% | -16% | -5%
O=C(C[n+]1ccc2ccccc2c1)c1cccc2ccccc12 | 0% | 12% | 25µM* | -13% | 2%
CCOC(=O)Cn1c(=O)oc2cc(S(=O)(=O)N3CCn4c3nc3ccccc34)ccc21 | -15% | 22µM* | 6% | -10% | -11%
Cc1noc(C)c1CC(=O)NCC1Cc2cc(-c3cccc(OC(F)(F)F)c3)ccc2O1 (stereo not drawn) | -6% | · | · | · | ·
Cc1ccc(NC(=O)c2cc(S(=O)(=O)N3CCc4ccccc43)cn2C)cc1 | ? | -59% | -2% | -2% | -4%
O=C1CC(NNc2ccccc2)C(=O)N1c1ccc(N2CCCCC2)cc1 (stereo not drawn) | 11% | -53% | 45µM* | ? | 8%
CC(=O)c1ccc(OCC(C)C)c(CC(C(N)=O)C(N)=O)c1 | · | -10% | -23% | -2% | -8%
Cc1ccc(S(=O)(=O)Cn2nnnc2CN(Cc2ccco2)Cc2cccs2)cc1 | -13% | -9% | 45µM* | -10% | -1%
COC(=O)C1(Cc2ccc(O)cc2)OC(=O)C(O)=C1c1ccc(O)cc1 (stereo not drawn) | -6% | -52% | 16µM* | -29% | -1%

High-throughput results (PubChem)
